Records with an inconclusive call do not appear. Calls of active or inactive are those of the source. Unless noted, calls come from the whole dose curve; as a rule, active = well fitted curve in the direction sought with a large enough effect in the repeat runs; inconclusive = weak or mixed curves; inactive = no such curve, though single readings can be large; an effect the other way counts as inactive or inconclusive.
Columns and labels:
[1] = target: Thyrotropin-releasing hormone receptor (Homo sapiens) (UniProt P34981); test: qHTS assay to identify small molecule agonists of the thyrotropin-releasing hormone receptor (TRHR) signaling pathway (AID 1346891; calls by dose curve; note: series mostly up to about 58 µM)
Chain of Thyrotropin-releasing hormone receptor (Homo sapiens) (P34981 whole entry, looked up): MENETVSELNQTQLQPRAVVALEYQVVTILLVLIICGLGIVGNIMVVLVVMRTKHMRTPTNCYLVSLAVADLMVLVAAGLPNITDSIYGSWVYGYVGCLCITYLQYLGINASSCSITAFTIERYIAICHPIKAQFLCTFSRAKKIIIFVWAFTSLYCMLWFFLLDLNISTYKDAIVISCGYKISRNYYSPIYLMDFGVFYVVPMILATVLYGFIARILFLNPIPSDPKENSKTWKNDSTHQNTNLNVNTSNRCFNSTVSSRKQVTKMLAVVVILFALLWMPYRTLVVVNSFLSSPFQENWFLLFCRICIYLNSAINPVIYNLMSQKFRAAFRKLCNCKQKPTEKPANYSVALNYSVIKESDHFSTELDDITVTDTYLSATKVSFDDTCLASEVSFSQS
In short: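 HEK293 cells expressing TRHR plated 18 h at 37 C/5% CO2, calcium dye-loaded 2 h at 37 C, then compound added (agonist mode); kinetic calcium fluorescence read 3 min at 1 s intervals; 15 concentrations in triplicate.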

[2] = Human pregnane X receptor (PXR) small molecule agonists, qHTS cell viability counter screen (AID 1346977); note: nearly all actives have a fitted effect of over 50% in size
In short: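 PXR-Luc HepG2 cells (2,000/well, 5% charcoal-stripped FBS) preincubated 5 hr, then exposed to compounds 24 hr at 37 C. Viability read in the same wells by CellTiter-Fluor fluorescence, reagent added at 23 hr, 1 hr incubation.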

[3] = Caspase-3/7 induction in HepG2 cells by small molecules, qHTS assay (AID 1346978); note: nearly all actives have a fitted effect of over 15% in size
In short: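 Caspase-3/7 induction was measured by Caspase-Glo 3/7 luminescence (30 min, room temperature) after a 17 hr compound exposure of wild-type HepG2 cells seeded at 2,000 per well and pre-incubated 5 hr.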

[4] = Caspase-3/7 induction in CHO-K1 cells by small molecules, qHTS cell viability counter screen (AID 1346979); note: nearly all actives have a fitted effect of over 35% in size
In short: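 Wild-type CHO-K1 cells (1,500/well) treated with compound after 5 h plating; after 16 h at 37C, viability read as CellTiter-Fluor fluorescence following 1 h reagent incubation, in the same wells as the caspase read.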

[5] = Caspase-3/7 induction in CHO-K1 cells by small molecules, qHTS assay (AID 1346980); note: nearly all actives have a fitted effect of over 15% in size
In short: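 Luminescent Caspase-Glo 3/7 read (30min, room temperature) quantified apoptosis induction. Cells were wild-type CHO-K1, treated with compound for 17hr at 37 C and 5% CO2.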

[6] = Caspase-3/7 induction in HepG2 cells by small molecules, qHTS cell viability counter screen (AID 1346981); note: series mostly up to about 92 µM; nearly all actives have a fitted effect of over 30% in size
In short: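 HepG2, WT, 2,000 cells/well; 5 hr pre-incubation 37 C/5% CO2; compound pin-transferred from DMSO; 16 hr exposure; CellTiter-Fluor, 1 hr; fluorescence read.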

[7] = target: Nuclear receptor subfamily 1 group I member 2 (Homo sapiens) (UniProt O75469); test: Human pregnane X receptor (PXR) small molecule agonists, qHTS assay (AID 1346982); note: nearly all actives have a fitted effect of over 35% in size; note: potency is the fitted concentration of half-maximal effect
Chain of Nuclear receptor subfamily 1 group I member 2 (Homo sapiens) (O75469 whole entry, looked up): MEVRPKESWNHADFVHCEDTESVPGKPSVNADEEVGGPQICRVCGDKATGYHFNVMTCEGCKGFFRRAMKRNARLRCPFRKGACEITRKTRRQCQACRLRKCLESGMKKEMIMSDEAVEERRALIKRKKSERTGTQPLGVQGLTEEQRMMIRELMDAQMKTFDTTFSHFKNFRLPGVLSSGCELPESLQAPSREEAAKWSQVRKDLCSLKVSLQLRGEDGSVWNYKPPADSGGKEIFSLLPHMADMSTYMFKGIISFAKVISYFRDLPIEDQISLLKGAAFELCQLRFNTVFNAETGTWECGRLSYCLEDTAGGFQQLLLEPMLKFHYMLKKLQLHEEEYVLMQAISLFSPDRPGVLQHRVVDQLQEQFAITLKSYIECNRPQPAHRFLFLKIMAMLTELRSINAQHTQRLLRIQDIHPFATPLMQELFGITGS
In short: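 Luciferase signal from ONE-Glo (30 min, room temperature) measured activation of hPXR-driven CYP3A4 reporter expression in PXR-Luc HepG2 cells treated with compounds for 24 hr at 37 C.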

[8] = target: Nuclear receptor subfamily 1 group I member 2 (Rattus norvegicus) (UniProt Q9R1A7); test: Rat pregnane X receptor (rPXR) activation by small molecules, qHTS assay (AID 1346983); settings: rPXR luciferase reporter cells, One-Glo luminescence, 24 h; active compounds read high; note: nearly all actives have a fitted effect of over 20% in size
Chain of Nuclear receptor subfamily 1 group I member 2 (Rattus norvegicus) (Q9R1A7 whole entry, looked up): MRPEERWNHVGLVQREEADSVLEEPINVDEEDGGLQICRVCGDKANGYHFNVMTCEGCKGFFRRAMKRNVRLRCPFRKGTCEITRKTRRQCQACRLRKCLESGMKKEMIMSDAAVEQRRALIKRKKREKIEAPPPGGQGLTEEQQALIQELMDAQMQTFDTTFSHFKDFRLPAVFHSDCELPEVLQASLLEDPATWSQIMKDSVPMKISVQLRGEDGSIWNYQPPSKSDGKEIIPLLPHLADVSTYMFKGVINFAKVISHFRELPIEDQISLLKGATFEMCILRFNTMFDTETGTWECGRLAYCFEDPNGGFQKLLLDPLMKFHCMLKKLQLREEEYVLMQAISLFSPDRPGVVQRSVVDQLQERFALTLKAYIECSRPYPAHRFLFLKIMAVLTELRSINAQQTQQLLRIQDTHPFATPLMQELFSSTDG
In short: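 Luminescent readout (One-Glo luciferase, 30 min room temperature) followed 24 hr compound treatment at 37 C of rPXR cells plated 2,000 per well and preincubated 5hr; qHTS format with compounds delivered in DMSO.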

[9] = target: Nuclear receptor subfamily 1 group I member 2 (Homo sapiens) (UniProt O75469); test: CYP3A4 induction through human pregnane X receptor (PXR) by small molecules, qHTS assay (AID 1346984); note: nearly all actives have a fitted effect of over 40% in size; note: potency is the fitted concentration of half-maximal effect
In short: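 Luminescence readout: luciferase signal after One-Glo (30 min, room temperature), following 3 h at 37C with 3uM final Luciferin-IPA P450 substrate. Cells were DPX-2 (HepG2, PXR/CYP3A4-luc co-transfected) dosed for 24 h.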

[10] = target: Nuclear receptor subfamily 1 group I member 2 (Homo sapiens) (UniProt O75469); test: Human pregnane X receptor (PXR) activation by small molecules, qHTS assay (AID 1346985); note: nearly all actives have a fitted effect of over 40% in size; note: potency is the fitted concentration of half-maximal effect
In short: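 DPX-2 cells (HepG2 co-transfected with a PXR response element and a CYP3A4-promoter luciferase construct) were seeded at 2,000 per well, rested 5 hr at 37C, then exposed to DMSO-dissolved compounds for 24 hr. Activation was read as luciferase luminescence.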
% is set by controls: 0 for no effect and ±100 for the full control effect.

CCCCCCCCCC(C)=O
inactive: outcome [1] | Potency [2] | Potency [3] | Potency [4] | outcome [5] | Potency [6] | Potency [7]

Cc1cc2cc3c(C)cc(=O)oc3c(C)c2o1
active: Potency [7] 5.96 µM
inactive: outcome [1] | Potency [2] | Potency [3] | Potency [4] | outcome [5] | Potency [6] | max activation [8] 1.62% | Potency [9] | Potency [10]

CN1C(C)(C)CCCC1(C)C
inactive: outcome [1] | Potency [2] | Potency [3] | Potency [4] | outcome [5] | Potency [6] | Potency [7]

CO[C@@H]1[C@@H](OC(N)=O)[C@@H](O)[C@H](Oc2ccc3c(O)c(NC(=O)c4ccc(O)c(CC=C(C)C)c4)c(=O)oc3c2C)OC1(C)C
inactive: outcome [1] | Potency [2] | Potency [3] | Potency [4] | outcome [5] | Potency [6] | Potency [7] | max activation [8] -3.79% | Potency [9] | Potency [10]

CCOCCOCCOCC
inactive: outcome [1] | Potency [2] | Potency [3] | Potency [4] | outcome [5] | Potency [6] | Potency [7]

ClCCCl
inactive: outcome [1] | Potency [2] | Potency [3] | Potency [4] | outcome [5] | Potency [6] | Potency [7]

CC(=C(CCOC(=O)C(C)C)SSC(CCOC(=O)C(C)C)=C(C)N(C=O)Cc1cnc(C)nc1N)N(C=O)Cc1cnc(C)nc1N
inactive: outcome [1] | Potency [2] | Potency [3] | Potency [4] | outcome [5] | Potency [6] | Potency [7] | max activation [8] -2.83% | Potency [9] | Potency [10]

Cc1ccc(C=O)cc1C
inactive: outcome [1] | Potency [2] | Potency [3] | Potency [4] | outcome [5] | Potency [6] | Potency [7]

CCO[Si](CCCS)(OCC)OCC
inactive: outcome [1] | Potency [2] | Potency [3] | Potency [4] | outcome [5] | Potency [6] | Potency [7]

O=C1CCCC(=O)O1
inactive: outcome [1] | Potency [2] | Potency [3] | Potency [4] | outcome [5] | Potency [6] | Potency [7]

COCCc1ccc(OCC2CO2)cc1 (stereo not given)
inactive: outcome [1] | Potency [2] | Potency [3] | Potency [4] | outcome [5] | Potency [6] | Potency [7]

OCCN(CCO)c1cccc(Cl)c1
inactive: outcome [1] | Potency [2] | Potency [3] | Potency [4] | outcome [5] | Potency [7]

O=S(=O)(O)CCN1CCN(CCO)CC1
inactive: outcome [1] | Potency [2] | Potency [3] | Potency [4] | Potency [6] | Potency [7]

Cc1ccsc1/C=C/C1=NCCCN1C
inactive: outcome [1] | Potency [2] | Potency [3] | Potency [4] | Potency [6] | Potency [7] | max activation [8] -1.84% | Potency [9] | Potency [10]

C=CC(OCC)OCC
inactive: outcome [1] | Potency [2] | Potency [3] | Potency [4] | Potency [6] | Potency [7]

CC(C)=O
inactive: outcome [1] | Potency [2] | Potency [3] | Potency [4] | outcome [5] | Potency [6] | max activation [8] -0.452%

NNc1nnc(NN)c2ccccc12
inactive: outcome [1] | Potency [2] | Potency [3] | Potency [4] | outcome [5] | Potency [6] | Potency [7] | Potency [9] | Potency [10]

C[C@H](N)[C@H](O)c1cccc(O)c1
inactive: outcome [1] | Potency [2] | Potency [3] | Potency [4] | outcome [5] | Potency [6] | Potency [7] | max activation [8] -0.575% | Potency [10]

CC(C)=CCOC(=O)c1ccccc1
inactive: outcome [1] | Potency [2] | Potency [3] | Potency [4] | outcome [5] | Potency [7]

Cc1cccc2nccnc12
inactive: outcome [1] | Potency [2] | Potency [3] | Potency [4] | Potency [6] | Potency [7]

O=C(CCN1CCN(CCO)CC1)N1c2ccccc2Sc2ccc(C(F)(F)F)cc21
active: Potency [9] 10 µM | Potency [10] 15.8 µM
inactive: outcome [1] | Potency [2] | Potency [3] | Potency [4] | outcome [5] | Potency [6] | max activation [8] -2.18%

O=P(O)(O)OP(=O)(O)O
inactive: outcome [1] | Potency [2] | Potency [3] | Potency [4] | outcome [5] | Potency [6] | max activation [8] 1.84%

O=C(NCC(O)CO)c1c(I)c(C(=O)NCC(O)CO)c(I)c(N(CCO)C(=O)CO)c1I (stereo not given)
inactive: outcome [1] | Potency [2] | Potency [3] | Potency [4] | outcome [5] | Potency [6] | max activation [8] -4.62%

CNS(=O)(=O)CCc1ccc2[nH]cc(C3CCN(C)CC3)c2c1
inactive: outcome [1] | Potency [2] | Potency [3] | Potency [4] | Potency [6] | Potency [7]

C=Cc1ccccn1
inactive: outcome [1] | Potency [2] | Potency [3] | Potency [4] | outcome [5] | Potency [7]

OCCC(F)(F)C(F)(F)C(F)(F)C(F)(F)C(F)(F)C(F)(F)C(F)(F)C(F)(F)F
inactive: outcome [1] | Potency [2] | Potency [3] | Potency [4] | outcome [5] | Potency [7]

CCCOC(=O)C(C)O (stereo not given)
inactive: outcome [1] | Potency [2] | Potency [3] | Potency [4] | outcome [5] | Potency [7]

CC(C)OC(=O)CCCCC(=O)OC(C)C
inactive: outcome [1] | Potency [2] | Potency [3] | Potency [4] | outcome [5] | Potency [7]

CCc1ccc(C=O)cc1
inactive: outcome [1] | Potency [2] | Potency [3] | Potency [4] | outcome [5] | Potency [7]

Cc1nc2n(c(=O)c1CCN1CCC(c3noc4cc(F)ccc34)CC1)CCC[C@H]2O
inactive: activation [1] -0.0294% [at 11.8 µM] | activity change, negative = cytotoxicity [2] -2.46% [at 19 µM] | caspase activation [3] 0.536% [at 19 µM] | activity change, negative = cytotoxicity [4] 8.49% [at 19 µM] | caspase-3/7 activation [5] 0.349% [at 19 µM] | activation [7] 13.9% [at 19 µM]

Reference: PubChem BioAssay (Tox21)
